# Data published in PubChem BioAssay (EPA / NIEHS).
# Activity calls are given as the source filed them. Rule for the calls: active = hit-call score of the fitted dose curve at least 0.9, where 1 is the maximum; inactive = score below 0.9.
# What was measured:
# [1] = read-out: Matrix Metallopeptidase 9 (MMP9), MMP9 (gene 4318); experiment: BSK_KF3CT_MMP9: BioMAP Diversity Plus: KF3CT Assay for Matrix Metallopeptidase 9 (MMP9) Biomarker Activity (AID 2283074); conditions: primary human keratinocytes with fibroblasts; actives raise or lower the signal
# Method in brief: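 Human keratinocyte/foreskin fibroblast co-culture; compound added; 24 h; MMP-9 by ELISA; bidirectional fit vs DMSO baseline.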
# [2] = read-out: urokinase plasminogen activator (uPA), PLAU (gene 5328); experiment: BSK_KF3CT_uPA: BioMAP Diversity Plus: KF3CT Assay for urokinase plasminogen activator (uPA) Biomarker Activity (AID 2283075); conditions: primary human keratinocytes with fibroblasts; actives raise or lower the signal
# Method in brief: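 ELISA readout of uPA, analyzed for signal gain or loss relative to DMSO, from a human primary keratinocyte–foreskin fibroblast co-culture measured 24 h after chemical treatment.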
# CD40, CD40 (gene 958) [3] = experiment: BSK_LPS_CD40: BioMAP Diversity Plus: LPS Assay for CD40 Biomarker Activity (AID 2283076); conditions: primary human HUVEC with PBMC; actives raise or lower the signal
# Method in brief: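 In the LPS system of human endothelial cells with peripheral blood mononuclear cells, CD40 levels were read by ELISA 24 h post-treatment. Signal changes in either direction were fitted against the DMSO baseline, with parallel SRB protein staining.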
# [4] = read-out: E-selectin (Homo sapiens) (UniProt P16581); experiment: BSK_LPS_Eselectin: BioMAP Diversity Plus: LPS Assay for Eselectin Biomarker Activity (AID 2283077); conditions: primary human HUVEC with PBMC; actives raise or lower the signal
# Method in brief: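 E-selectin ELISA on LPS-stimulated endothelial cell/PBMC co-cultures, read 24 h post-treatment; gains and losses fitted against DMSO. Parallel SRB staining (0.1% SRB after 10% TCA fixation, 560 nm) flags overt cytotoxicity.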
# [5] = read-out: Interleukin-8 (IL8), CXCL8 (gene 3576); experiment: BSK_LPS_IL8: BioMAP Diversity Plus: LPS Assay for Interleukin-8 (IL8) Biomarker Activity (AID 2283078); conditions: primary human HUVEC with PBMC; actives raise or lower the signal
# Method in brief: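 ELISA read-out of IL-8 after 24 h chemical treatment of LPS-activated endothelial/PBMC human primary co-cultures. Changes either up or down relative to DMSO; overt cytotoxicity checked by sulforhodamine B staining in parallel wells.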
# [6] = read-out: Interleukin-1 alpha (IL1a), IL1A (gene 3552); experiment: BSK_LPS_IL1a: BioMAP Diversity Plus: LPS Assay for Interleukin-1 alpha (IL1a) Biomarker Activity (AID 2283080); conditions: primary human HUVEC with PBMC; actives raise or lower the signal
# Method in brief: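 Readout is IL-1a level by ELISA, 24 h post-dose, fitted as gain or loss relative to DMSO. System: LPS-activated human primary co-culture of vascular endothelium and peripheral blood mononuclear cells, with parallel SRB total-protein cytotoxicity.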
# [7] = read-out: Monocyte Chemoattractant Protein-1 (MCP1), CCL2 (gene 6347); experiment: BSK_LPS_MCP1: BioMAP Diversity Plus: LPS Assay for Monocyte Chemoattractant Protein-1 (MCP1) Biomarker Activity (AID 2283081); conditions: primary human HUVEC with PBMC; actives raise or lower the signal
# Method in brief: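 Secreted MCP-1 read by ELISA at 24 h post-dosing in an LPS-activated co-culture of endothelial cells with peripheral blood mononuclear cells. Fits run in both directions, DMSO as baseline; parallel SRB staining tracks overt cytotoxicity.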
# [8] = BSK_LPS_PGE2: BioMAP Diversity Plus: LPS Assay for Prostaglandin E2 (PGE2) Biomarker Activity (AID 2283082); conditions: primary human HUVEC with PBMC; actives raise or lower the signal;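 for AC50: secreted prostaglandin E2 measured by ELISA in LPS-stimulated co-culture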
# Method in brief: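 HUVEC plus human PBMC co-culture stimulated with LPS; secreted PGE2 quantified by ELISA 24 h after chemical dosing. Activity fitted bidirectionally against DMSO baseline; parallel SRB staining (0.1% SRB after 10% TCA fixation, 560 nm) flags overt cytotoxicity.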
# [9] = read-out: Macrophage colony-stimulating factor (MCSF), CSF1 (gene 1435); experiment: BSK_LPS_MCSF: BioMAP Diversity Plus: LPS Assay for Macrophage colony-stimulating factor (MCSF) Biomarker Activity (AID 2283083); conditions: primary human HUVEC with PBMC; actives raise or lower the signal
# Method in brief: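 Bidirectional fitting against DMSO was applied to M-CSF levels read by ELISA at 24 h post-dose. The system pairs human umbilical vein endothelium with peripheral blood mononuclear cells; parallel SRB staining tracked cytotoxicity.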
# [10] = read-out: Tissue Factor, F3 (gene 2152); experiment: BSK_LPS_TissueFactor: BioMAP Diversity Plus: LPS Assay for Tissue Factor Biomarker Activity (AID 2283084); conditions: primary human HUVEC with PBMC; actives raise or lower the signal
# Method in brief: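 Compound was added to an endothelial cell/PBMC co-culture, and after 24 h tissue factor (CD142) was read by ELISA. Gain or loss of signal was fitted against a DMSO baseline, and parallel SRB staining (560 nm) tracked overt cytotoxicity.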
# [11] = read-out: Tumor necrosis factor (Homo sapiens) (UniProt P01375); experiment: BSK_LPS_TNFa: BioMAP Diversity Plus: LPS Assay for Tumour Necrosis Factor alpha (TNFa) Biomarker Activity (AID 2283085); conditions: primary human HUVEC with PBMC; actives raise or lower the signal
# Method in brief: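 Human umbilical vein endothelial cells co-cultured with PBMC and stimulated with LPS. TNFa was measured by ELISA 24 h after chemical dosing, fitted bidirectionally relative to DMSO.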
# CD38, CD38 (gene 952) = experiment: BSK_SAg_CD38: BioMAP Diversity Plus: SAg Assay for CD38 Biomarker Activity (AID 2283087); conditions: primary human HUVEC with PBMC; actives raise or lower the signal
# Method in brief: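 Human HUVEC plus PBMC co-culture stimulated with superantigen; CD38 measured by ELISA 24 h after chemical dosing. Fluorescence read-out, bidirectional fit against DMSO; cytotoxicity tracked in parallel by SRB and Alamar Blue.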
# CD40, CD40 (gene 958) [12] = experiment: BSK_SAg_CD40: BioMAP Diversity Plus: SAg Assay for CD40 Biomarker Activity (AID 2283088); conditions: primary human HUVEC with PBMC; actives raise or lower the signal
# Method in brief: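 CD40 is measured by fluorescence ELISA in an endothelial/PBMC primary human co-culture at 24 h post-dose. Fitting is bidirectional, DMSO baseline. Parallel SRB staining (560 nm) flags cytotoxicity.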
# CD69, CD69 (gene 969) = experiment: BSK_SAg_CD69: BioMAP Diversity Plus: SAg Assay for CD69 Biomarker Activity (AID 2283089); conditions: primary human HUVEC with PBMC; actives raise or lower the signal;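 for AC50: cell surface CD69 protein quantified by ELISA with fluorescence detection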
# Method in brief: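 Values derive from bidirectional fitting relative to DMSO vehicle. Cells: umbilical vein endothelium plus peripheral blood mononuclear cells, treated 24 h before fluorescent ELISA for CD69.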
# [13] = read-out: Monocyte Chemoattractant Protein-1 (MCP1), CCL2 (gene 6347); experiment: BSK_SAg_MCP1: BioMAP Diversity Plus: SAg Assay for Monocyte Chemoattractant Protein-1 (MCP1) Biomarker Activity (AID 2283090); conditions: primary human HUVEC with PBMC; actives raise or lower the signal
# Method in brief: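 MCP-1 levels in the endothelial–PBMC SAg co-culture were quantified by ELISA at 24 h post-dosing; both increases and decreases versus DMSO scored. Cytotoxicity monitored by SRB total protein in parallel cultures.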
# [14] = read-out: Monokine induced gamma interferon (MIG), CXCL9 (gene 4283); experiment: BSK_SAg_MIG: BioMAP Diversity Plus: SAg Assay for Monokine induced gamma interferon (MIG) Biomarker Activity (AID 2283092); conditions: primary human HUVEC with PBMC; actives raise or lower the signal
# Method in brief: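 Values reflect bidirectional fitting of ELISA-measured MIG against DMSO vehicle, taken 24 h after dosing of a co-culture of human umbilical vein endothelial cells and peripheral blood mononuclear cells.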
# [15] = BSK_SAg_PBMCCytotoxicity: PBMC Cytotoxicity Assessment in the BioMAP Diversity Plus: SAg Assay (AID 2283093); conditions: primary human HUVEC with PBMC;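 note: PBMC viability measured as Alamar Blue reduction fluorescence at 546/580 nm; fitted both ways against DMSO so a hit may be loss or gain of signal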
# Method in brief: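 Compound added to 75,000 PBMC/well for 1 h; SEB and TSST-1 then added at 20 ng/mL final each; 90 h incubation; Alamar Blue 6 h; read 546/580 nm ex/em. Activity fitted bidirectionally relative to DMSO baseline.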
# [16] = BSK_LPS_SRB: Viability Assessment in the BioMAP Diversity Plus: LPS Assay (AID 2283079); conditions: primary human HUVEC with PBMC;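 note: total protein by sulforhodamine B absorbance as a cytotoxicity measure; measured one day after compound addition; fitted in both directions against DMSO so loss or gain of signal counts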
# Method in brief: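 SRB viability endpoint: cells fixed with 10% TCA, stained with 0.1% SRB, read at 560 nm, 24 h post-dose. HUVEC/PBMC co-culture; signal change in either direction scored relative to DMSO.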
# Chain of Tumor necrosis factor (Homo sapiens) (P01375 whole entry, looked up): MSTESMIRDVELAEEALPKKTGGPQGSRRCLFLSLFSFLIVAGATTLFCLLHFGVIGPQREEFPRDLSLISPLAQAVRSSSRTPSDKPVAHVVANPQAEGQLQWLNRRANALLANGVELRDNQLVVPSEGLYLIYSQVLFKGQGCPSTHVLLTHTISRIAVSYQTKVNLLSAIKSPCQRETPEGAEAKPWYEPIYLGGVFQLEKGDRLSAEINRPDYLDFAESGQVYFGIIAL
# Chain of E-selectin (Homo sapiens) (P16581 whole entry, looked up): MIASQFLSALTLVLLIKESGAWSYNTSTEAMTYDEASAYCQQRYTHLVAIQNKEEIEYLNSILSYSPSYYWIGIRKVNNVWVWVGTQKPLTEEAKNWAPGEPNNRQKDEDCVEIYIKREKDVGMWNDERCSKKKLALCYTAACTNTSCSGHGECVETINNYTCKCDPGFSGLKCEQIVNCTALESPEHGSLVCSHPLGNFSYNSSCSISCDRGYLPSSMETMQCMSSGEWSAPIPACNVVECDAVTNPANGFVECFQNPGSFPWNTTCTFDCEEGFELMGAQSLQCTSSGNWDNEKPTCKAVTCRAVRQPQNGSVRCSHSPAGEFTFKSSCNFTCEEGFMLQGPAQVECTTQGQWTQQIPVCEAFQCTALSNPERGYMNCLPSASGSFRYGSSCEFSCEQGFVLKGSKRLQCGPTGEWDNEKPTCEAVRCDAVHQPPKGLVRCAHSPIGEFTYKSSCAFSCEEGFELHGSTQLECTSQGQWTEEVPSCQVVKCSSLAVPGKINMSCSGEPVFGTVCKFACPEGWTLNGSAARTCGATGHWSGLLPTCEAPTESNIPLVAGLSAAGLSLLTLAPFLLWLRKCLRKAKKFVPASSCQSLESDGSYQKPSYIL
smiles,measurement,setting,value
CCCCCOC(=O)c1ccccc1C(=O)OCCCCC,outcome,[1],inactive
same,outcome,[2],inactive
same,AC50,"CD40, CD40 (gene 958) [3]",20 µM (active)
same,AC50,[4],31.7 µM (active)
same,AC50,[5],20 µM (active)
same,outcome,[6],inactive
same,outcome,[7],inactive
same,AC50,[8],17.7 µM (active)
same,AC50,[9],26.5 µM (active)
same,outcome,[10],inactive
same,AC50,[11],20 µM (active)
same,AC50,"CD38, CD38 (gene 952)",31.6 µM (active)
same,AC50,"CD40, CD40 (gene 958) [12]",24.8 µM (active)
same,AC50,"CD69, CD69 (gene 969)",20 µM (active)
same,outcome,[13],inactive
same,outcome,[14],inactive
same,outcome,[15],inactive
Cn1cc(-c2ccccc2)c(=O)c(-c2cccc(C(F)(F)F)c2)c1,outcome,[1],inactive
same,outcome,[2],inactive
same,outcome,"CD40, CD40 (gene 958) [3]",inactive
same,outcome,[4],inactive
same,outcome,[5],inactive
same,outcome,[16],inactive
same,outcome,[6],inactive
same,outcome,[7],inactive
same,AC50,[8],2.7 µM (active)
same,outcome,[9],inactive
same,outcome,[10],inactive
same,outcome,[11],inactive
same,outcome,"CD38, CD38 (gene 952)",inactive
same,outcome,"CD40, CD40 (gene 958) [12]",inactive
same,outcome,"CD69, CD69 (gene 969)",inactive
same,outcome,[13],inactive
same,outcome,[14],inactive
same,outcome,[15],inactive
CCN(CC)N=O,outcome,[1],inactive
same,outcome,[2],inactive
same,outcome,"CD40, CD40 (gene 958) [3]",inactive
same,outcome,[4],inactive
same,outcome,[5],inactive
same,outcome,[16],inactive
same,outcome,[6],inactive
same,outcome,[7],inactive
same,outcome,[8],inactive
same,outcome,[9],inactive
same,outcome,[10],inactive
same,outcome,[11],inactive
same,outcome,"CD38, CD38 (gene 952)",inactive
same,outcome,"CD40, CD40 (gene 958) [12]",inactive
same,outcome,"CD69, CD69 (gene 969)",inactive
same,outcome,[13],inactive
same,outcome,[14],inactive
same,outcome,[15],inactive
Nc1ccc(Oc2ccc(N)cc2)cc1,outcome,[1],inactive
same,outcome,[2],inactive
same,outcome,"CD40, CD40 (gene 958) [3]",inactive
same,outcome,[4],inactive
same,outcome,[5],inactive
same,outcome,[16],inactive
same,outcome,[6],inactive
same,outcome,[7],inactive
same,AC50,[8],12.7 µM (active)
same,outcome,[9],inactive
same,outcome,[10],inactive
same,outcome,[11],inactive
same,outcome,"CD38, CD38 (gene 952)",inactive
same,outcome,"CD40, CD40 (gene 958) [12]",inactive
same,outcome,"CD69, CD69 (gene 969)",inactive
same,outcome,[13],inactive
same,outcome,[14],inactive
same,outcome,[15],inactive
